Outcome and AC50 data for three molecules are collected here from PubChem BioAssay (EPA / NIEHS).

Calls of active or inactive are those of the source. Rule for the calls: active = hit-call score of the fitted dose curve at least 0.9, where 1 is the maximum; inactive = score below 0.9.

Read-out in assay [1]: Transforming growth factor beta 1 (TGFb1), TGFB1 (gene 7040)
As to the kind of experiment: BSK_KF3CT_TGFb1: BioMAP Diversity Plus: KF3CT Assay for Transforming growth factor beta 1 (TGFb1) Biomarker Activity (AID 2283072). The note with it: primary human keratinocytes with fibroblasts; actives raise or lower the signal. The procedure, abridged:
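ELISA quantifies TGF-b1 at 24 h post-dose in a primary human skin co-culture of keratinocytes and fibroblasts, with gain or loss judged against DMSO. Parallel SRB total-protein staining flags overt cytotoxicity.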

Read-out in assay [2]: C-C motif chemokine 2 (Homo sapiens) (UniProt P13500)
In words: BSK_KF3CT_MCP1: BioMAP Diversity Plus: KF3CT Assay for Monocyte Chemoattractant Protein 1 (MCP1/CCL2) Biomarker Activity (AID 2283073). To be noted: primary human keratinocytes with fibroblasts; actives raise or lower the signal. Summed up:
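Keratinocytes and foreskin fibroblasts were co-cultured, dosed with chemical, and sampled 24 h later. MCP-1 was quantified by ELISA, and the endpoint was analyzed with bidirectional fitting using DMSO as negative control.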

Read-out in assay [3]: Matrix Metallopeptidase 9 (MMP9), MMP9 (gene 4318)
As to the kind of experiment: BSK_KF3CT_MMP9: BioMAP Diversity Plus: KF3CT Assay for Matrix Metallopeptidase 9 (MMP9) Biomarker Activity (AID 2283074).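 For AC50: MMP9 protein level quantified by ELISA in the co-culture.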 The note with it: primary human keratinocytes with fibroblasts; actives raise or lower the signal. Summed up: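 MMP-9 quantified by ELISA after 24 h chemical treatment of primary human skin keratinocyte/fibroblast co-cultures; gain or loss fitted against DMSO, with parallel SRB staining (0.1% SRB, 560 nm) for overt cytotoxicity.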

Read-out in assay [4]: urokinase plasminogen activator (uPA), PLAU (gene 5328)
In words: BSK_KF3CT_uPA: BioMAP Diversity Plus: KF3CT Assay for urokinase plasminogen activator (uPA) Biomarker Activity (AID 2283075). The note with it: primary human keratinocytes with fibroblasts; actives raise or lower the signal. The procedure, abridged: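 ELISA read-out of uPA 24 h after dosing human skin keratinocytes co-cultured with foreskin fibroblasts. Signal change fitted both ways relative to DMSO; sulforhodamine B on parallel cultures marks overt cytotoxicity.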

Read-out in assay [5]: CD40, CD40 (gene 958)
As to the kind of experiment: BSK_LPS_CD40: BioMAP Diversity Plus: LPS Assay for CD40 Biomarker Activity (AID 2283076). The note with it: primary human HUVEC with PBMC; actives raise or lower the signal. The procedure, abridged: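 CD40 signal, measured by ELISA, is fitted in both directions relative to DMSO vehicle. The system is an LPS-driven human vascular primary co-culture of endothelial cells and PBMC, sampled 24 h after compound addition.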

Read-out in assay [6]: Interleukin-8 (IL8), CXCL8 (gene 3576)
In words: BSK_LPS_IL8: BioMAP Diversity Plus: LPS Assay for Interleukin-8 (IL8) Biomarker Activity (AID 2283078). The note with it: primary human HUVEC with PBMC; actives raise or lower the signal. The procedure, abridged: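 Endothelial cells and PBMC from human donors are co-cultured, treated with chemicals and LPS, then assayed for IL-8 by ELISA after 24 h. Parallel SRB staining (0.1% SRB after 10% TCA fixation, 560 nm) flags cytotoxicity.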

Assay [7] can be described thus: BSK_LPS_SRB: Viability Assessment in the BioMAP Diversity Plus: LPS Assay (AID 2283079).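 Note: total protein by sulforhodamine B absorbance as a cytotoxicity measure; measured one day after compound addition; fitted in both directions against DMSO so loss or gain of signal counts.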 To be noted: primary human HUVEC with PBMC. The procedure, abridged:
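Overt cytotoxicity was gauged by sulforhodamine B total-protein staining in a primary human vascular endothelial and mononuclear cell co-culture 24 h post-dosing. Activity was fitted in both directions relative to DMSO.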

Read-out in assay [8]: Interleukin-1 alpha (IL1a), IL1A (gene 3552)
In words: BSK_LPS_IL1a: BioMAP Diversity Plus: LPS Assay for Interleukin-1 alpha (IL1a) Biomarker Activity (AID 2283080). The note with it: primary human HUVEC with PBMC; actives raise or lower the signal. The procedure, abridged: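 Measured: IL-1 alpha via ELISA at 24 h in LPS-activated human umbilical vein endothelium–PBMC co-culture. Baseline: DMSO, bidirectional fitting.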

Read-out in assay [9]: Monocyte Chemoattractant Protein-1 (MCP1), CCL2 (gene 6347)
As to the kind of experiment: BSK_LPS_MCP1: BioMAP Diversity Plus: LPS Assay for Monocyte Chemoattractant Protein-1 (MCP1) Biomarker Activity (AID 2283081).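 For AC50: secreted MCP-1 protein quantified by ELISA in culture supernatant.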 The note with it: primary human HUVEC with PBMC; actives raise or lower the signal. The procedure, abridged: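 LPS-stimulated HUVEC/PBMC co-culture; chemical, 24 h; MCP-1 by ELISA; bidirectional fit vs DMSO; cytotoxicity via SRB (0.1% stain, 10% TCA fix, 560 nm) in parallel wells.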

The nature of assay [10]: BSK_LPS_PGE2: BioMAP Diversity Plus: LPS Assay for Prostaglandin E2 (PGE2) Biomarker Activity (AID 2283082). To be noted: primary human HUVEC with PBMC; actives raise or lower the signal. The procedure, abridged: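 PGE2 release measured by ELISA in an LPS-activated co-culture of human umbilical vein endothelial cells and peripheral blood mononuclear cells, read at 24 h post-dosing. DMSO served as baseline for bidirectional curve fitting.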

Read-out in assay [11]: Tissue Factor, F3 (gene 2152)
In words: BSK_LPS_TissueFactor: BioMAP Diversity Plus: LPS Assay for Tissue Factor Biomarker Activity (AID 2283084). To be noted: primary human HUVEC with PBMC; actives raise or lower the signal. The procedure, abridged: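 In this co-culture system of umbilical vein endothelium with PBMC, stimulated with LPS, cell-surface CD142 is detected by ELISA at 24 h. Endpoint values derive from bidirectional fitting, DMSO serving as baseline.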

Read-out in assay [12]: Tumor necrosis factor (Homo sapiens) (UniProt P01375)
In words: BSK_LPS_TNFa: BioMAP Diversity Plus: LPS Assay for Tumour Necrosis Factor alpha (TNFa) Biomarker Activity (AID 2283085).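 For AC50: TNFa protein level quantified by ELISA in the co-culture.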 The note with it: primary human HUVEC with PBMC; actives raise or lower the signal. Summed up:
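TNFa was quantified by ELISA in LPS-activated co-cultures of human endothelial cells and PBMC, 24 h post-dosing. Both increases and decreases versus DMSO were fitted.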

Read-out in assay [13]: Vascular cell adhesion molecule 1 (VCAM1), VCAM1 (gene 7412)
In words: BSK_LPS_VCAM1: BioMAP Diversity Plus: LPS Assay for Vascular cell adhesion molecule 1 (VCAM1) Biomarker Activity (AID 2283086). To be noted: primary human HUVEC with PBMC; actives raise or lower the signal. The procedure, abridged: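 VCAM-1 quantified by ELISA in an LPS-activated co-culture of human endothelial cells and peripheral blood mononuclear cells, read 24 h post-treatment. Fitted in both directions versus DMSO; parallel SRB staining flags overt cytotoxicity.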

Read-out in assay [14]: CD38, CD38 (gene 952)
As to the kind of experiment: BSK_SAg_CD38: BioMAP Diversity Plus: SAg Assay for CD38 Biomarker Activity (AID 2283087). The note with it: primary human HUVEC with PBMC; actives raise or lower the signal. Summed up: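 CD38 quantified by ELISA (fluorescence) in a superantigen-activated endothelial cell–PBMC co-culture at 24 h post-dose. Activity fitted in both directions relative to DMSO; parallel SRB and Alamar Blue cytotoxicity read-outs.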

Read-out in assay [15]: CD40, CD40 (gene 958)
As to the kind of experiment: BSK_SAg_CD40: BioMAP Diversity Plus: SAg Assay for CD40 Biomarker Activity (AID 2283088). The note with it: primary human HUVEC with PBMC; actives raise or lower the signal. The procedure, abridged:
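Fluorescence ELISA read-out of CD40 from umbilical vein endothelium plus peripheral blood mononuclear cells, sampled 24 h after dosing. Values come from bidirectional curve fitting with DMSO as baseline.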

Read-out in assay [16]: CD69, CD69 (gene 969)
In words: BSK_SAg_CD69: BioMAP Diversity Plus: SAg Assay for CD69 Biomarker Activity (AID 2283089).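 For AC50: cell surface CD69 protein quantified by ELISA with fluorescence detection.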 To be noted: primary human HUVEC with PBMC; actives raise or lower the signal. The procedure, abridged:
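Values derive from bidirectional fitting relative to DMSO vehicle. Cells: umbilical vein endothelium plus peripheral blood mononuclear cells, treated 24 h before fluorescent ELISA for CD69.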

Read-out in assay [17]: Monocyte Chemoattractant Protein-1 (MCP1), CCL2 (gene 6347)
As to the kind of experiment: BSK_SAg_MCP1: BioMAP Diversity Plus: SAg Assay for Monocyte Chemoattractant Protein-1 (MCP1) Biomarker Activity (AID 2283090). To be noted: primary human HUVEC with PBMC; actives raise or lower the signal. Summed up:
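Values derive from bidirectional fitting of ELISA-measured MCP1 against DMSO controls. Readings were taken 24 h after dosing human vascular endothelial cells co-cultured with peripheral blood mononuclear cells under superantigen stimulation.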

Read-out in assay [18]: E-selectin (Homo sapiens) (UniProt P16581)
As to the kind of experiment: BSK_SAg_Eselectin: BioMAP Diversity Plus: SAg Assay for Eselectin Biomarker Activity (AID 2283091). To be noted: primary human HUVEC with PBMC; actives raise or lower the signal. Summed up:
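Primary human endothelial cells and peripheral blood mononuclear cells were co-cultured and exposed to chemical for 24 hours. E-selectin levels were then quantified by ELISA, with bidirectional curve fitting normalised to DMSO controls.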

Tumor necrosis factor (Homo sapiens), sequence (P01375 whole entry, looked up): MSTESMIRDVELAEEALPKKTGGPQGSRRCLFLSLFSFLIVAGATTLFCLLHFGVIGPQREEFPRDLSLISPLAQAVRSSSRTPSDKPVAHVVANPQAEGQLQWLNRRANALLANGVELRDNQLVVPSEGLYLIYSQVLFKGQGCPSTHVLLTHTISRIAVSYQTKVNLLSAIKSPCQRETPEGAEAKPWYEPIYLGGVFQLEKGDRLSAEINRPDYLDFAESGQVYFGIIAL
E-selectin (Homo sapiens), sequence (P16581 whole entry, looked up): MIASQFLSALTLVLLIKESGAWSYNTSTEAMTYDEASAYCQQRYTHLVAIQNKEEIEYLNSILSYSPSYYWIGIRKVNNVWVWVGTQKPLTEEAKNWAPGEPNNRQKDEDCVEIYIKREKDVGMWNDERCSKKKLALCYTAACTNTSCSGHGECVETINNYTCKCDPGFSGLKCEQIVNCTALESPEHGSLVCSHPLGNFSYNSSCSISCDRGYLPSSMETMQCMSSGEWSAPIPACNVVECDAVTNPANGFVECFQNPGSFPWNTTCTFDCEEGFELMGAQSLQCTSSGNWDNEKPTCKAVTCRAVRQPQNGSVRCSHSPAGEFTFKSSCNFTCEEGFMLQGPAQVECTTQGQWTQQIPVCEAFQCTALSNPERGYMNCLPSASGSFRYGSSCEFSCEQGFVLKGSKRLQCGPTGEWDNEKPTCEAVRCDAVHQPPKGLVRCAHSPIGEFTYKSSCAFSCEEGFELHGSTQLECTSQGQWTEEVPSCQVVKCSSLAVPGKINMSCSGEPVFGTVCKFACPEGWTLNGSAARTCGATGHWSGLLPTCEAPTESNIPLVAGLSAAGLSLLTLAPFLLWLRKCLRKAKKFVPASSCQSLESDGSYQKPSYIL

For orientation: AC50 means the concentration giving half of the maximal activity seen. Regarding `O=C(OCCOCCOC(=O)c1ccccc1)c1ccccc1`, the outcome in [1], in assay [2], in assay [3], in assay [4], in assay [5] and in assay [6] was inactive. Further, the result in assay [7], in assay [8], in assay [9], in assay [10], in assay [11] and in assay [13] was inactive. Also, the outcome in [14], in [15], in assay [16], in [17] and in assay [18] was inactive. Besides, in [12], the AC50 was 3.97 µM (active).
On to `N#C[C@@H]1CC(F)(F)CN1C(=O)CNC1CC2CCC(C1)N2c1ncccn1` (stereo partly drawn), for which the result in [1], in assay [2], in [3], in [4], in assay [6] and in assay [7] was inactive. In addition, the result in [8], in [9], in assay [11], in assay [12], in assay [13] and in assay [18] was inactive. Also, the AC50 in assay [5] is 4.2 µM (active); in assay [10], 0.939 µM (active); in [14], 4.4 µM (active); in assay [15], 4.8 µM (active); in [16], 4.59 µM (active); in assay [17] it was 6.57 µM (active).
With `CC(C)(C)c1ccc(O)c(C(C)(C)C)c1`, the AC50 in assay [1] is 8.63 µM (active); in assay [2], 13.4 µM (active); in assay [3], 9.23 µM (active); in assay [4], 11.3 µM (active); in [5], 14 µM (active); in [6] it was 26.6 µM (active). For the same molecule, the AC50 in assay [7] was 17.7 µM (active); in [8], 14.4 µM (active); in assay [9] it was 26.7 µM (active); in assay [10], 16.9 µM (active); in assay [11], 20 µM (active); in assay [12], 13.2 µM (active). In addition, the AC50 is 14.5 µM (active) in assay [14]; 20 µM (active) in assay [15]; 24.8 µM (active) in assay [16]; 23.6 µM (active) in assay [17]; 11.9 µM (active) in assay [18].
